The panel holds about 83,000 compounds, 20% with a hit somewhere; the sample as a whole holds those more often.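 Values shown are percent growth following 48 h exposure of cells in 96-well plates to a single concentration of compound; below 10 was considered active.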 Unmarked numbers belong to inactive results. Active and inactive are the calls of the source.

The assay concerns BT-549 breast. Kind of assay: NCI-60 one-dose screen, 48 h (100 = growth as untreated, 0 = no growth, -100 = all killed). The following applies: 10 µM unless noted. The protocol: Growth inhibition of the BT-549 human tumor cell line is measured as a screen for anti-cancer activity. Cells are grown in 96 well plates and exposed to the test compound for 48 hours. Compounds are tested at a single concentration, which is 10^-5 M for most compounds. The reported endpoint is percent growth (GI% or GIPRCNT), where numbers from 0 - 100% represent growth inhibition, and numbers from -100% - 0 represent cell death. For example, a value of 40 represents 60% growth inhibition. A value of 0 means no net growth occurred over the course of the experiment. A value of -40 indicates 40% of cells at the beginning of the experiment died by the end of the experiment. A value of -100 means all cells are dead at the end of the experiment.
NCI-60 Human Tumor Cell Lines Screen was performed using the standard one-dose NCI protocol, which is described in more detail at https://dtp.cancer.gov/discovery_development/nci-60/default.htm.
Compounds with GIPRCNT values below 10 were considered active. Activity score was based on GIPRCNT using the following formula: […]
Score is 0 for GIPRCNT values of 100 or above, 50 for GIPRCNT values of 0, and 100 for GIPRCNT values of -100.
Take `Cn1c(NCCc2ccc(O)c(O)c2)nc2c1c(=O)n(Cc1ccc(Br)cc1)c(=O)n2C`: the growth was 73%.
Turning to `Cc1ccc(NS(=O)(=O)c2ccc(-c3cnc(C4CC4)o3)cc2)cc1C`, the growth was 35.5%.
With `Cc1ccc(-c2onc3c(=O)[nH]nc(-c4ccccc4)c23)cc1` the figure was 40.5%; with `C#CCOc1ccc2ncnc(N3CCN(C(=O)CCl)CC3)c2c1`, 56.8% [8.25 µM]; with `O=C1c2cccc3cccc(c23)C(=O)N1CCCCN1CCN(CCCCOc2ccc(-c3nc4ccc(N5CCOCC5)cc4[nH]3)cc2)CC1`, 91.7%.
For `CCc1nc(N)nc(N)c1C#CC(C)c1cc(-c2ccnc(C)c2)c2oc(C)nc2c1` (stereo not given), the growth was 18.2%.
With `Nc1ccc(S(=O)(=O)O)c2ccc(N=Nc3ccc(N=Nc4ccc(S(=O)(=O)O)cc4)c4ccccc34)c(O)c12` the figure was 107%.
With `CCOC(=O)c1sc(Nc2ccc(Cl)cc2)nc1C` the figure was -4.09% (active); with `COc1ccc(CN2c3ccccc3Oc3ccccc32)cc1F`, 70.1%.
With `CC(=O)Oc1ccc(Cl)cc1CN(C(C)=O)C1CCCCC1`, the growth was 107%.
`O=c1nc2oc3ccc4ccccc4c3cc-2s1`: the growth was 49%.
Take `NC(=O)c1cc(I)ccc1NC(=O)/C=C/c1ccccc1Cl`: the growth is 70.1%.
With `CCOC(=O)c1cc(C(=O)c2ccc(O)c(O)c2)n2ccc(-c3ccn4c(C(=O)c5ccc(O)c(O)c5)cc(C(=O)OCC)c4c3)cc12` the figure was 96%; with `O=C1OCC2=C1C(c1ccncc1)c1cc3c(cc1N2CCO)OCO3` (stereo not given), 112%; with `COc1cc2nnc3c4cccnc4[nH]c3c2cc1OC`, 72.9%.
Take `N#CCCN=Nc1c(O)[nH]c2ccc([N+](=O)[O-])cc12`: the growth was 107%.
As to `Nc1n[nH]c2ccc([C@@H]3Nc4ccc5[nH]ncc5c4[C@H]4C5C=CC(C5)[C@@H]34)cc12` (stereo not given in full), the growth is 3.98% (active).
With `CC1=C[C@H]2c3c(c(O)c(O)c4oc(-c5ccccc5)cc(=O)c34)[C@H](c3cc(O)c(O)c4oc(-c5ccccc5)cc(=O)c34)[C@H]2C(C)(C)C1` the figure was 0.289% (active); with `COc1cc2nc(N3CCCC3)nc(NCCc3ccccc3)c2cc1OC`, 82.6%; with `CN1C(=O)C2(SCC(C(=O)NCc3ccccc3)N2C(=O)C2CCCCC2)c2ccccc21` (stereo not given), 98.3%.
As for `Cc1c(/C=C/[N+](=O)[O-])ccc2c1[nH]c1ccccc12`, the growth was 59.2%.
With `COc1ccc(/C=C2\Oc3cc(OCCCCN4CCCC4)ccc3C2=O)cc1` the figure was 82.3%; with `CC1CCNC(C)C1` (stereo not given), 105%; with `COc1cc(C)c(C2C(C#N)=C(N)Oc3n[nH]c(-c4cccs4)c32)cc1C(C)C` (stereo not given), 102%.
With `O=c1cc(/C(=C2/C=CC=N2)c2ccc[nH]2)c2cc(Cl)ccc2o1` the figure was 52.1%.
With `COC(=O)[C@]12CCC(C)(C)C[C@H]1[C@H]1C(=O)C[C@@H]3[C@@]4(C)c5c([nH]c6ccccc6c5=O)C(C)(C)[C@@H]4CC[C@@]3(C)[C@]1(C)CC2` the figure was 76.4%.
For `Cc1cc(N2CCCCC2)nc(NC2CCCC(Nc3ccnc4cc(Cl)ccc34)C2)n1` (stereo not given), the growth is -67% (active).
For `N#Cc1nnn(-c2ccc(S(N)(=O)=O)cc2)c1NCC(=O)c1ccccc1`, the growth is 98%.
Consider `CCNC(=O)Oc1ccc(/C(=C(\C)c2ccc(Cl)cc2)c2ccc(OCCN3CCCCC3)cc2)cc1`, for which the growth was 72.8%.
For `O=C(N=Nc1c(O)[nH]c2ccccc12)c1cc(-c2ccccc2)on1`, the growth is 109%.
With `Cc1ccc(/C=C2\SC(=S)N(CC(=O)NCCCN3CCOCC3)C2=O)cc1`, the growth was 102%.
As for `O=C(CCl)Oc1ccc(-c2ccccc2)c(Br)c1`, the growth was 104%.
`COc1ccc(C(=O)/C=C/c2cccnc2Nc2cc(OC)c(OC)c(OC)c2)cc1`: the growth was 36.3%.
With `C=C1C(=O)O[C@H]2[C@H]1CC/C(C=Nc1ccc(C(F)(F)F)cc1N)=C\CC[C@@]1(C)O[C@@H]21` the figure was 16.3%; with `COc1ccc(Nc2c3c4c(cccc4[nH]c2=O)C(=O)c2ccccc2-3)cc1`, 6.53% (active).
With `COc1ccc(C2Nc3c(c(C(C)(C)C)nn3-c3ccccc3)C(=O)CS2)cc1` (stereo not given) the figure was 122%; with `CCOC(=O)c1c(C)oc2ncnc(N3CCN(C(=O)COc4ccc(SC)cc4)CC3)c12`, 90.8%.
Take `C/C1=C\CC[C@@]2(C)O[C@H]2[C@H]2OC(=O)C(CN3CCN(CC4C(=O)O[C@H]5[C@H]4CC/C(C)=C/CC[C@@]4(C)O[C@@H]54)CC3)[C@@H]2CC1` (stereo not given in full): the growth is 105%.
On to `Cc1nc2ccccc2n1C(=O)C[C@@H]1NC(=S)NC1=O`, for which the growth is 95.5%.
Regarding `COc1cccc(-c2nc3sccn3c2-c2ccnc(NCCNS(=O)(=O)c3ccccc3)c2)c1`, the growth was 6.29% (active).

(Values after PubChem BioAssay (NCI).)
